From PubChem BioAssay (NCATS)
Records with an inconclusive call do not appear. Active and inactive are the calls of the source. Calls come from the whole dose curve; as a rule, active = well fitted cell-killing curve with a large enough effect; inconclusive = small, poorly fitted or top-dose-only effect, or effect the other way; inactive = no such curve, though single readings can be large or run the other way.

Assay: Quantitative High-Throughput drug screen in 47 multiple myeloma cell lines against the NCATS MIPE library collection: PCM6_Riken cell viability assay (AID 1919870)
Conditions: CellTiter-Glo ATP, 48 h; series mostly up to 45.8 µM; viability (% of control): at the top concentration
How it was run: (§1)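 500 cells/well per myeloma line exposed to pinned MIPE 4.0 compounds for 48 h at 37 °C, 5% CO2. Viability read as ATP by CellTiter-Glo luminescence, normalised to DMSO-only (100%) and media-only (0%) wells.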
Note: nearly all actives have a fitted effect of over 30% in size.

SMILES	viability (% of control)
CCOC1OC(=O)C[C@H]1NC(=O)[C@@H]1CCCN1C(=O)[C@@H](NC(=O)c1ccc(N)c(Cl)c1)C(C)(C)C (some centres not stated)	125% (inactive)
O=C(O)c1cc(O)c2c(c1)C(=O)c1cccc(O)c1C2=O	120% [at 92.2 µM] (inactive)
CC(=Cc1ccccc1)C=C1SC(=S)N(CC(=O)O)C1=O	115% (inactive)

Assay: Quantitative High-Throughput drug screen in 47 multiple myeloma cell lines against the NCATS MIPE library collection: RPMI8226_ATCC cell viability assay (AID 1919871); note: potency is the fitted concentration of half-maximal effect
Conditions: RPMI8226 myeloma viability, CellTiter-Glo ATP luminescence, 48 h; series mostly up to 45.8 µM; viability (% of control): at the top concentration
How it was run: as §1

SMILES	Potency	viability (% of control)
CCCCCNC(=O)N1CCC(CN(Cc2ccc(Cl)cc2)Cc2ccc([N+](=O)[O-])s2)C1 (configuration not stated)	26.4 µM (active)	
Oc1ccc(C2=Cc3ccc(O)cc3OC2)cc1	5.9 µM (active)	
COC(=O)C1=CO[C@@H](O)[C@@H]2C(CO)=CC[C@@H]12	20.9 µM (active)	
Cc1ccn(-c2ccc(-c3ncco3)cc2)c(=O)c1-c1ccc2nc(N)ncc2c1		84.9% (inactive)
C[C@H](NC(=O)C(=O)Nc1ccccc1C(C)(C)C)C(=O)N[C@@H](CC(=O)O)C(=O)COc1c(F)c(F)cc(F)c1F	14.8 µM (active)	
CC(C)(C)NC(=O)Nc1cccc(Nc2ncc(F)c(NC(C)(C)CO)n2)c1		122% (inactive)
NC1CCC(Nc2nc(Nc3ccc(C(=O)N4CCCCC4)cc3)c3ncn(-c4cccc(F)c4)c3n2)CC1 (configuration not stated)		104% (inactive)
CC[C@H]1OC(=O)[C@H](C)[C@@H](O[C@H]2C[C@@](C)(OC)[C@@H](O)[C@H](C)O2)[C@H](C)[C@@H](O[C@@H]2O[C@H](C)C[C@H](N(C)C)[C@@H]2O)[C@](C)(O)C[C@@H](C)CN(C)[C@H](C)[C@@H](O)[C@]1(C)O	18.7 µM (active)	
NC(=O)c1cccc(-c2cc(Nc3ccc(OC(F)(F)F)cc3)ncn2)c1		97.2% (inactive)
O=C(O)C(O)Cc1ccc(O)c(O)c1 (configuration not stated)	26.4 µM (active)	
COc1cccc(-c2cc(=O)c3ccccc3o2)c1N		106% (inactive)
CC[C@@H]1C=C(C)C[C@H](C)C[C@H](OC)[C@H]2O[C@@](O)(C(=O)C(=O)N3CCCC[C@@H]3C(=O)O[C@H](C(C)=C[C@@H]3CC[C@H](Cl)[C@H](OC)C3)[C@H](C)[C@@H](O)CC1=O)[C@H](C)C[C@H]2OC	18.7 µM (active)	
COc1ccc(Cc2ccc(NC(N)=O)cc2)cc1-c1cccc(Cl)c1		92.6% (inactive)
Nc1ncnc2c1ncn2[C@@H]1O[C@@H](CO)[C@H](O)[C@H]1O		132% (inactive)
